Data: PubChem BioAssay (NCI)
Several values for one entry are separate records, joined by “and”; a condition that tells them apart may be missing. Identical values can stand only once. About 79,000 compounds went through this panel and 15% of them were active in at least one assay; those are over-represented in the sample as a whole. No stated cut-off is given here; in the data, active means growth inhibition above about 70%; inactive means the rest. Where a SMILES comes first, the peptide text is derived from it. The star is where a group is joined. Boc = CC(C)(C)OC(=O)*

How the values were obtained:
[1] = NCI Yeast Anticancer Drug Screen. Data for the rad50 strain (AID 155);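 further: 0% = growth of vehicle-only cultures of the same strain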; conditions: S. cerevisiae rad50 strain growth inhibition; at 50.0 µM; active compounds read high
Procedure, shortened: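 Compounds were tested on a yeast strain with an engineered DNA damage repair alteration; the reported value is growth inhibition normalised to vehicle treatment.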

[2] = NCI Yeast Anticancer Drug Screen. Data for the mec2-1 strain (AID 157); conditions: S. cerevisiae mec2-1 strain, at 50.0 µM, active compounds read high
Procedure, shortened: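 Each compound was tested on mec2-1 yeast, a strain altered in DNA damage repair or cell cycle control. Growth inhibition is reported relative to vehicle.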

[3] = NCI Yeast Anticancer Drug Screen. Data for the sgs1 mgt1 strain (AID 161);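 further: 0% = growth of cultures given vehicle only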; conditions: S. cerevisiae sgs1 mgt1 strain, at 50.0 µM, active compounds read high
Procedure, shortened: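 Read-out: growth inhibition vs vehicle controls. Cells: mutant yeast strain deficient in DNA damage repair.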

[4] = NCI Yeast Anticancer Drug Screen. Data for the cln2 rad14 strain (AID 165);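 further: 0% = growth equal to vehicle treated cultures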; conditions: S. cerevisiae cln2 rad14 strain, at 50.0 µM, active compounds read high
Procedure, shortened: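 Test compounds were added to cln2 rad14 yeast cultures; inhibition of growth was then determined by comparison with vehicle treatment.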

[5] = NCI Yeast Anticancer Drug Screen. Data for the bub3 strain (AID 167); conditions: S. cerevisiae bub3 mutant strain, at 50.0 µM, active compounds read high
Procedure, shortened: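 Growth of a checkpoint-deficient yeast mutant is measured after compound exposure. Values represent inhibition relative to vehicle.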

[6] = NCI Yeast Anticancer Drug Screen. Data for the mlh1 rad18 strain (AID 175); conditions: S. cerevisiae mlh1 rad18 strain growth inhibition; at 50.0 µM; active compounds read high
Procedure, shortened: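 Inhibition values reflect reduced growth of mutant yeast versus vehicle-treated controls following compound exposure; the mutations affect DNA damage repair.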

Measured: growth inhibition

O=[N+]([O-])C(CO)(CO)CO
inactive: [1] -11.3% and 11.1% | [2] -6.25% and 1.95% | [3] -6% and 6.85% | [4] -22.4% and 3.45% | [5] -2.55% and 2.6% | [6] -7.2% and 2.65%

C1CN(CCN2CCOCC2)CCO1
inactive: [1] 0.9% and 7.9% | [2] 18.1% and 13% | [3] 9.35% and 13.6% | [4] -26.6% and -40.6% | [5] 10.6% and 28.9% | [6] 7.7% and 14%

COC(=O)C(C)NC(=O)C(CCSC)NC(=O)C(Cc1ccccc1)NC(=O)OC(C)(C)C (stereo not drawn) (Boc-Phe-Met-Ala-OMe; configuration not given here)
inactive: [1] -7.05% and 1.75% | [2] -15.3% and 1.15% | [3] 2.4% and 6.3% | [4] 5.05% and 10.7% | [5] 0.15% and -11.9% | [6] 12.4% and -70.9%

CCOC(=O)c1ccc(O)c(O)c1
inactive: [1] -23.9% and 15.5% | [2] -28.1% and 6.75% | [3] -6.65% and 4.05% | [4] -12.2% and 8.9% | [5] -11.8% and 0.7% | [6] -8.8% and -5.75%

CCCCOC(=O)c1ccc(O)cc1
inactive: [1] 25.4% and 23% | [2] -2.95% and -1.8% | [3] 8.7% and -6.55% | [4] 3.55% and -11.2% | [5] 8.75% and 33.6% | [6] 23.4% and 48%

OCC(O)C(O)C(O)c1cnn(-c2ccccc2)n1 (configuration not stated)
inactive: [1] 8.95% and 4.85% | [2] -5.4% and 1.9% | [3] -4.6% and -4.7% | [4] 1.75% and -3.7% | [5] -2.85% and -8.2% | [6] 14.6% and -0.05%

COC1OC(COC(C)=O)C(OC(C)=O)C(OC(C)=O)C1NC(=O)N(CCCl)N=O (configuration not stated)
inactive: [1] -0.5% and -15.6% | [2] -7.1% and -8.6% | [3] -1.2% and -13.6% | [4] 9.65% and 20.3% | [5] 7.95% and 16.2% | [6] -10.5% and -14%

Cc1ccc(C(=O)/C=C/c2ccc3c(c2)OCO3)cc1
inactive: [1] -6.75% and 8.6% | [2] 16% and -4.7% | [3] 13.6% and 21.4% | [4] -8.95% and -1.75% | [5] 29.4% and 25.3% | [6] 15.4% and 37%

Cc1ccc(C)c(NC(=O)CC2Sc3ccccc3NC2=O)c1 (configuration not stated)
inactive: [1] -0.4% and -7.3% | [2] -25.8% and -19.4% | [3] 8.4% and -28.5% | [4] 21.9% and 8.45% | [5] 26.3% and 10.3% | [6] -5.05% and -88%

O=C(CCl)OCCC1CCCCC1
inactive: [1] 9.3% and -7.6% | [2] -16.7% and -17.1% | [3] 5.15% and -10.8% | [4] -8.7% and -29.4% | [5] 5.6% and 6.1% | [6] 1.4% and -16.4%

COC(=O)C(C)(C)O
inactive: [1] -1.2% and 20.4% | [2] 8.2% and -28.9% | [3] -4.15% and -12% | [4] -26.9% and -75.2% | [5] 1.95% and -19.1% | [6] 3.1% and 1.55%

CC(C)CC(NC(=O)COc1ccccc1Cl)C(=O)O (configuration not stated)
inactive: [1] -9.6% and 5.05% | [2] 15.5% and 14.3% | [3] 3.4% and 6.9% | [4] -11.8% and -9.2% | [5] 1.25% and 7.15% | [6] -8.75% and -13.3%

O=C(CCc1ccccc1)CCc1ccccc1
inactive: [1] -28.6% and 33.6% | [2] -4.3% and 4.85% | [3] 28.8% and 7.55% | [4] -30.9% and 27.6% | [5] 0.55% and 35.2% | [6] -20.4% and 26.6%

CN(C)CC1CCCC(CN2CCCCC2)C1=O (configuration not stated)
inactive: [1] -13.3% and -7.95% | [2] -37.8% and 9.7% | [3] -33.5% and 8.2% | [4] 4.6% and -38.9% | [5] -11.6% and -9.5% | [6] -6.4% and 9.4%

[B]C(=O)NC(CC(C)C)C(=O)NC1c2ccsc2C(=O)C1O (configuration not stated) (tested in a mixture with another compound)
inactive: [1] 3.05% and 4.2% | [2] 18.6% and 22.4% | [3] 12.1% and 2.9% | [4] 2.9% and 16.6% | [5] 32.3% and 33.1% | [6] -16.1% and -21.4%

Nc1c(O)nc[nH]c1=O
inactive: [1] 3.5% and -8.25% | [2] -5.15% and -3.15% | [3] -9% and -8.55% | [4] -1.55% and -39.1% | [5] 4.8% and -10.2% | [6] -16.6% and -8.95%

COc1ccc(Cc2c3cc(O)c(=O)cc-3ccn2C)cc1OC
inactive: [1] 2.75% and 47.7% | [2] 14.2% and 24.5% | [3] 23.4% and 22.3% | [4] 32.2% and 8.35% | [5] 29.2% and 5.5% | [6] 28.1% and 17.9%

N#CC1OC1c1cccc[n+]1[O-] (configuration not stated)
inactive: [1] 9.05% and 4.6% | [2] -7.8% and -3.3% | [3] 0.85% and -8.7% | [4] -45.9% and -29.5% | [5] -11.7% and -13.9% | [6] -3.15% and 8.5%

CCOc1ccc(C(C)=O)cc1
inactive: [1] 10.7% and -0.6% | [2] 5.25% and 3.75% | [3] 5.85% and 3.85% | [4] 10.9% and 1.45% | [5] 5.5% and 3.65% | [6] -2.05% and -7.45%

O=C(/C(=N/N(C(=O)c1ccccc1)c1ccccc1)c1ccccc1)c1ccccc1
inactive: [1] 29.4% and 22.2% | [2] 5.2% and -1.9% | [3] 19% and 16.8% | [4] -12.4% and 16.6% | [5] -3.85% and -6.05% | [6] 8.65% and 26.4%

C/C(C=O)=C\c1ccc(N(C)C)cc1
inactive: [1] -36.5% and 5% | [2] -21.8% and 2.5% | [3] -20.6% and -13.9% | [4] -44.8% and 13.2% | [5] 16.5% and 8.5% | [6] -4.45% and 13.6%

Oc1ccc[n+](Cc2ccccc2)c1
inactive: [1] -7.85% and -26.4% | [2] -24.1% and -43.9% | [3] -47.3% and -12.4% | [4] 7.35% and 24.6% | [5] -49.5% and -22.8% | [6] -21.8% and -11.4%

Oc1ccc(-c2ccc(O)cc2)cc1
inactive: [1] 36.2% and -18.6% | [2] 2.45% and -3.75% | [3] 7.4% and -17.4% | [4] 19.9% and -27.9% | [5] 11.9% and 12.9% | [6] 13.8% and 19.3%

O=C(O)c1cccnc1
inactive: [1] 18.2% and 13.2% | [2] 5.35% and -7.8% | [3] -4.15% and -10% | [4] 2.65% and -2.6% | [5] 5.65% and -0.1% | [6] 18.5% and 16.7%

OC1COCOC1C1OCOCC1O (configuration not stated)
inactive: [1] 11.2% and -5.6% | [2] -2.7% and -8.35% | [3] 2.3% and 19.4% | [4] -18.2% and -29% | [5] -1.9% and -4.2% | [6] -5.6% and -0.85%

[Cl][Pr]([Cl])[Cl]
inactive: [1] 21.9% and 19.1% | [2] -7.65% and 5.55% | [3] -3.4% and 33.6% | [4] 1.6% and 19.1% | [5] 7.65% and 22.9% | [6] 1.4% and 42.2%

CC(=O)OCC1OC(n2c(=S)n(-c3ccc(C)cc3)c(=O)c3ccccc32)C(OC(C)=O)C(OC(C)=O)C1OC(C)=O (configuration not stated)
inactive: [1] 2.2% and 32% | [2] 6.1% and 18.4% | [3] -11.1% and 15.9% | [4] 21% and 21.2% | [5] -6.65% and 14.7% | [6] -9.4% and 4.9%
